“And” between values parts separate entries of the source, which are not always exact repeats. Identical values can stand only once.
Assay: EMT-state selective cytotoxicity in co-culture – imaging, PC-3E GFP, TEM4-18 mCherry, primary screen (AID 1345086);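 also: cells exposed to compound for 72 h before imaging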
Conditions: PC-3E GFP / TEM4-18 mCherry co-culture, imaging cell counts; measured here: epithelial PC-3E GFP cell survival; at 1 µM

Compound | normalised cell number
CC(=O)OCC(=O)[C@@]1(O)[C@H](C)CC2C3CCC4=CC(=O)C=C[C@]4(C)[C@@]3(F)[C@@H](O)C[C@@]21C (stereo not given in full) | 1.37
Nc1ccn(C2O[C@H](CO)[C@@H](O)[C@H]2O)c(=O)n1 (stereo not given in full) | 1.06
O=C(/C=C/c1ccc(O)c(O)c1)OC(Cc1ccc(O)c(O)c1)C(=O)O (stereo not given) | 1.08
C=C(C)[C@H]1CC=C(C(=O)O)CC1 | 1.08
NC(COCc1ccccc1)C(=O)O (stereo not given) | 1.19
C/C=C(/C)C(=O)O[C@@H]1[C@H](OC(C)=O)[C@@]2(CO)C(CC1(C)C)C1=CCC3[C@@]4(C)CC[C@H](O[C@@H]5O[C@H](C(=O)O)[C@@H](O[C@@H]6O[C@H](CO)[C@@H](O)[C@H](O)[C@H]6O)[C@H](O)[C@H]5O[C@@H]5O[C@H](CO)[C@@H](O)[C@H](O)[C@H]5O)[C@](C)(CO)C4CC[C@@]3(C)[C@]1(C)C[C@H]2O (stereo not given in full) | 1.1
C[C@@H]1O[C@@H](OC[C@H]2OC(Oc3c(-c4ccc(OCCO)c(OCCO)c4)oc4cc(OCCO)cc(O)c4c3=O)[C@H](O)[C@@H](O)[C@@H]2O)[C@H](O)[C@H](O)[C@H]1O (stereo not given in full) | 1.03
CC1(C)C2CC[C@]3(C)C(C(=O)C=C4[C@H]5C[C@@](C)(C(=O)O)CC[C@]5(C)CC[C@]43C)[C@@]2(C)CC[C@@H]1O (stereo not given in full) | 1.03
CC1(C)C2CC[C@]3(C)C(C(=O)C=C4[C@@H]5C[C@@](C)(C(=O)O)CC[C@]5(C)CC[C@]43C)[C@@]2(C)CC[C@@H]1O (stereo not given in full) | 0.92
COc1ccc([C@@H]2CC(=O)c3c(O)cc(O[C@@H]4O[C@H](CO[C@H]5O[C@@H](C)[C@H](O)[C@@H](O)[C@H]5O)[C@@H](O)[C@H](O)[C@H]4O)cc3O2)cc1O | 0.99
CN[C@@H]1[C@@H](O)[C@@H](O[C@@H]2[C@@H](O)[C@H](O[C@H]3O[C@H]([C@@H](C)NC)CC[C@H]3N)[C@@H](N)C[C@H]2N)OC[C@]1(C)O | 1.22
CC(=O)[C@@]1(O)CCC2C3C=C(Cl)C4=CC(=O)[C@@H]5CC5[C@]4(C)C3CC[C@@]21C (stereo not given in full) | 1.07
CC(C)(C)NC[C@@H](O)COc1nsnc1N1CCOCC1 | 0.88
CC(C)CC(NC(=O)CCN)C(=O)O (stereo not given) | 1.22
CC[C@H](C)C(=O)O[C@H]1CCC=C2C=C[C@H](C)C(CCC3C[C@@H](O)CC(=O)O3)[C@H]21 (stereo not given in full) | 0.95
NC[C@H]1O[C@H](O[C@H]2C(O[C@@H]3O[C@H](CO)[C@@H](O)[C@H]3O)[C@@H](O)[C@H](N)C[C@@H]2N)[C@H](N)[C@@H](O)[C@@H]1O (stereo not given in full) | 1.26
CC1=C2C(=CO[C@H](C)[C@H]2C)C(=O)C(C(=O)O)=C1O | 0.92 and 0.97 and 1.03
CC(=O)Oc1ccc2c(c1)CCC1C2CC[C@@]2(C)C1CC[C@@H]2OC(C)=O (stereo not given in full) | 1.29
C1CCN2C[C@H]3C[C@H](CN4CCCC[C@@H]34)[C@H]2C1 | 1.18
CC(CCC(=O)O)[C@H]1CCC2C3CC[C@@H]4C[C@H](O)CC[C@]4(C)C3CC[C@@]21C (stereo not given in full) | 0.91
C[C@@H]1CC[C@@]2(OC1)OC1CC3C4CC=C5C[C@@H](O)CC[C@]5(C)C4CC[C@]3(C)C1[C@@H]2C (stereo not given in full) | 1.02
CC1CCC2(OC1)OC1CC3C4CC[C@H]5C[C@@H](O)CC[C@]5(C)C4CC(=O)[C@]3(C)C1C2C (stereo not given in full) | 1.02
CC(=O)Oc1ccc2c(c1)CCC1C2CC[C@]2(C)C(=O)CCC12 (stereo not given in full) | 1.27
CCCC(=O)Nc1ncnc2c1ncn2C1O[C@@H]2COP(=O)(O)O[C@H]2[C@H]1OC(=O)CCC (stereo not given in full) | 0.93
CC(=O)O[C@@H]1CC2C(C)(C)C(=O)C=C[C@]2(C)C2CC[C@@]3(C)[C@H](c4ccoc4)OC(=O)[C@H]4O[C@]43[C@@]21C (stereo not given in full) | 0.89
CC(=O)N[C@@H]1[C@@H](C(O)[C@H](O)CO)O[C@](O)(C(=O)O)C[C@@H]1O (stereo not given in full) | 1.19
CCCCC(=O)O[C@]1(C(=O)CO)[C@@H](C)CC2C3CCC4=CC(=O)C=C[C@]4(C)[C@@]3(F)C(O)C[C@@]21C (stereo not given in full) | 0.8
CC(C)Oc1ccc2c(=O)cc(-c3ccccc3)oc2c1 | 1.15
NC[C@@H]1O[C@H](O[C@@H]2[C@@H](CO)OC(O[C@@H]3[C@@H](O)[C@H](N)C[C@H](N)[C@H]3O[C@H]3O[C@H](CO)[C@@H](O)[C@H](O)[C@H]3N)[C@@H]2O)[C@H](N)[C@@H](O)[C@@H]1O (stereo not given in full) | 0.93
COc1ccc(-c2cc(=O)c3c(O)cc(O[C@@H]4O[C@H](CO[C@H]5O[C@H](C)[C@@H](O)[C@H](O)[C@@H]5O)[C@@H](O)[C@H](O)[C@H]4O)cc3o2)cc1O | 1.13

— PubChem BioAssay
